Compounds with a hit are over-represented: about 2.7% of the library has one in this group of screens.
gsp antagonist = antagonizes gsp, the McCune-Albright syndrome mutation. gsp-mutant cells, cAMP HTRF, 30 min. Potency, µM (highest dose often 76.9 µM), for inactives: at the highest dose activity change, negative = inhibition, actives largely listed as inhibitors. 0.4% of 340,000 active; calls by dose curve; cell line not stated here;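 also: intracellular cAMP measured with PDE inhibitor Ro 20-1724 present during compound exposure; potency is read from the fitted curve at half-maximal effect; % is scaled to controls: 0 for no effect and ±100 for the full control effect; nearly all actives have a fitted effect of over 65% in size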
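Measurement of cellular cAMP by homogeneous time-resolved fluorescence following a 30 min compound exposure at 37C. The PDE inhibitor […] was present throughout; the assay buffer was DPBS with 0.05% BSA and 0.005% Tween 20.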
RXFP1 antag = antagonists of human relaxin receptor RXFP1. Q9HBX9. HEK293-RXFP1, relaxin-stimulated cAMP HTRF, 30 min; active compounds read low. activity change, negative = inhibition, % at 57.5 µM. 0.59% of 350,000 active. AID 1259400;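 active = activity change of -60% or lower, but not beyond a set lower limit; inconclusive = change between -60% and -40%, or beyond the set limit; inactive = change above -40%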; also: % is scaled to controls: 0 for no effect and ±100 for the full control effect
gsp agonist = gsp mutant agonism; AID 624287; gsp mutant cells, cAMP HTRF, 30 min; Potency, µM (titrated, usually from 76.9 µM), for the others: at the highest dose activation (cAMP increase), usual class: activators; 0.13% of 340,000 active; active = well fitted activation curve with a large enough effect; inconclusive = small, poorly fitted or top-dose-only effect, or another doubt; inactive = no such curve, though single readings can be large or run the other way; cell line not stated here;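 also: phosphodiesterase inhibitor Ro 20-1724 added with compounds to block cAMP breakdown; potency is read from the fitted curve at half-maximal effect; nearly all actives have a fitted effect of over 60% in size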
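Cells stably selected in G418 were plated at 2000/well, grown 16-24 hr, then given compounds in DMSO with the PDE inhibitor […] (300 uM solution added) for 30 min at 37C; cAMP was read by HTRF.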
pAkt inh = blocks phosphorylation of Akt; activity change, % for hits at 50 µM; Neuro2A IGF-stimulated pAkt S473 HTRF, 20 min; active compounds read low; AID 651550; 0.32% of 360,000 active; in the data active = activity change below about -80%; inconclusive = mostly about -51% to -80%; also: % is scaled to controls: 0 for no effect and ±100 for the full control effect
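Neuro2A cells in DMEM with 0.5% FBS, overnight at 37 deg C, given compound at single 50 µM final, then IGF (6 nM final) for 20 min at 37 deg C. Lysed; phospho-Akt Ser473 by HTRF after 24 h, 665/615 ratio.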
RXFP1 agonist = RXFP1 (human) receptor agonism; Potency, µM (series often up to 57.5 µM), for inactives: at the highest dose activation, actives largely listed as activators; 0.3% of 370,000 active; Q9HBX9; HEK293T-RXFP1 cAMP TR-FRET, 30 min; response scale: percent of porcine relaxin response, buffer zero; AID 2676; active = well fitted activation curve with a large enough effect; inconclusive = small, poorly fitted or top-dose-only effect; also: potency is read from the fitted curve at half-maximal effect; % is scaled to controls: 0 for no effect and ±100 for the full control effect; nearly all actives have a fitted effect of over 60% in size
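HEK293 cells stably expressing RXFP1, treated 30 min at 37C with compounds plus PDE4 inhibitor Ro 20174; cAMP measured by HTRF TR-FRET. Normalized to buffer and 29 nM porcine relaxin; EC50 by Hill fit.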
ClpP mod = qHTS Assay for Activators of ClpP; Potency, µM (series often up to 57.5 µM), without a hit: at the top dose activity change, negative = active; purified B. subtilis ClpP, FRET peptide cleavage, 20 min; AID 651965, 2013; ATP-dependent Clp protease proteolytic subunit (Bacillus subtilis (strain 168)), P80244; 1.9% of 340,000 active; active = well fitted falling curve with a large enough effect; inconclusive = small, poorly fitted or top-dose-only effect; inactive = no such curve, though single readings can be large or run the other way; also: potency is read from the fitted curve at half-maximal effect; the source files actives as falling curves though it sought activators and does not explain the sign; nearly all actives have a fitted effect of over 65% in size
Target sequence (P80244 whole entry, looked up): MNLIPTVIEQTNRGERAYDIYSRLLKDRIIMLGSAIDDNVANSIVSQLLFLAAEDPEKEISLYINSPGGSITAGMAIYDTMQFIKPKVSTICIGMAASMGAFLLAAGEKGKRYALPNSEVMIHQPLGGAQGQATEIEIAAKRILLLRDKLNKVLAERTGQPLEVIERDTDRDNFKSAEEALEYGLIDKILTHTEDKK
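Purified B. subtilis ClpP, 10 microg/mL final in Tris/HCl pH8 with KCl, BSA, glycerol and Tween-20, cleaved an Abz/nitrotyrosine-quenched decapeptide. Fluorescence (ex 320, em 430) was read at 0 and 20 min at room temperature. Delta was normalized to 5.8 microM ADEP and DMSO/no-enzyme controls.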
Numbers without * were called inactive; i = inactive; ? = inconclusive; / = no result shown; ! = not confirmed by another sample; [ ] = dose if it differs, or a comment.

SMILES | gsp antagonist | RXFP1 antag | gsp agonist | pAkt inh | RXFP1 agonist | ClpP mod
CCN(CCCNC(=O)c1nn(-c2ccc(C)cc2)c(=O)c2c1c1ccccc1n2C)c1ccccc1 | / | -2 | / | / | 11% | -4%
CC(C)c1cc(-c2cc(C(=O)NCc3ccccc3)on2)nc(NC2CCCC2)n1 | -12% | / | -44% | i | 0% | ?
CC(C)(C)C1CCC(=NNC(=S)Nc2cccnc2)CC1 (configuration not stated) | 10% | 2 | 7% | i | 0% | /
O=C(Cc1ccc([N+](=O)[O-])cc1)NCc1ccccc1Cl | 9% | -10 | 8% | i | -1% | 11µM*
O=C(Nc1cccc(-c2nc3ncccc3o2)c1)c1ccc(-c2cccc(Cl)c2Cl)o1 | / | -12 | / | / | 16% | -8%
CCOC(=O)CCc1c(C)c2ccc(OCC(=O)N3CCOCC3)c(C)c2oc1=O | -17% | -5 | -25% | i | 2% | 10µM*
Cn1c(=O)c2c(nc(NCc3cccnc3)n2Cc2ccc(Cl)cc2)n(C)c1=O | 12% | -1 | -50% | i | 3% | 3.2µM*
NC(=S)N/N=C1\CC(c2ccc3c(c2)OCCO3)Oc2ccc(F)cc21 (configuration not stated) | -15% | -21 | ? | i | 1% | /
COc1ccc2c(COC(=O)c3ccc(C)c(S(=O)(=O)N4CCOCC4)c3)cc(=O)oc2c1 | -26% | -11 | 13% | i | / | 25µM*
CCOc1ccc(-n2c(Cc3ccccc3)nnc2SCc2c(C)noc2C)cc1 | -11% | -11 | 14% | i | 2% | 2.8µM*
CCOC(=O)c1sc(-c2ccccc2)cc1NC(=O)Nc1ccccc1 | -23% | -9 | 21% | i | 2% | ?
CN(C)CCOC1=Cc2ccccc2Sc2ccc(Cl)cc21 | / | -32 | / | / | / | /
C=C(C)Cn1c(CCn2c3ccccc3c3ccccc32)n[nH]c1=S | -3% | -65* | -41% | i | 0% | -2%
COc1ccc(CN2C(=O)C(CC(=O)NCCCCc3ccccc3)CC(C(=O)N(C)C)=C2C)cc1 (configuration not stated) | / | -3 | -54% | i | / | -1%
CC(NC(=O)/C(C#N)=C/c1cccs1)c1ccccc1 (configuration not stated) | -7% | -32 | 2%[15.4 µM] | i | 0% | /
Cc1nnc(SCc2cccc(Oc3ccccc3)c2)n1N | -2% | 2 | -45% | i | 2% | 3.2µM*
CCOC(=O)c1cn(-c2ccccc2)nc1-c1ccncc1 | -1% | -18 | -4% | -118%* | 2% | -5%
O=C(CS(=O)c1ccc(Br)cc1)N1CCOCC1 (configuration not stated) | 9% | 17 | 6% | i | 2% | -1%
O=C(Cc1ccccc1)NNc1c2ccccc2nc2ccccc12 | -17% | -7 | 19% | i | -3% | /
NC(=O)COC(=O)c1cc(Cl)cc(Cl)c1N | -3% | 17 | 1% | i | 2% | /
Nn1c(CSc2nc3ccccc3o2)nnc1CSc1nc2ccccc2o1 | 24% | -1 | -27% | i | 1% | 0%
CCOC(=O)c1c(NC(=O)C2CCCO2)sc(C(N)=O)c1C (configuration not stated) | -1% | 0 | 18% | i | 6% | 28µM*
CCN(CC(=O)NCc1cccs1)C(=O)c1cccc(S(=O)(=O)Nc2ccccc2Cl)c1 | -13% | -7 | -15% | i | -1% | 35µM*
O=C(Nc1ccc(Cl)cc1)c1cncs1 | 50µM* | 3 | 6%[15.4 µM] | i | 0% | -3%
N#Cc1c(-c2cccs2)cc(C2CC2)nc1SCC(N)=O | 4% | -2 | ? | ? | ? | 16µM*
SMILES | gsp antagonist | RXFP1 antag | gsp agonist | pAkt inh | RXFP1 agonist | ClpP mod
COC(=O)c1sc(-c2ccccc2)cc1NC(C)=O | -7% | 9 | 22%[15.4 µM] | i | 9% | -2%
O=C(COC(=O)[C@H](Cc1ccccc1)NC(=O)c1ccco1)Nc1ccccc1 | ? | 13 | -26% | i | / | -2%
CCOC(=O)C1CCCN(S(=O)(=O)c2c(C)c(C)cc(C)c2C)C1 (configuration not stated) | 7.1µM* | -15 | -2% | i | -1% | -1%
CCC(C)NC(=O)CSC1=Nc2ccccc2C2=NC(CC(=O)NCc3ccc(F)cc3)C(=O)N12 (configuration not stated) | -1% | 15 | 10% | i | 3% | 32µM*
O=C(Cn1c(-c2cccs2)cc2ccccc21)N1CCN(c2ccccc2F)CC1 | / | -6 | / | / | -2% | 14µM*
N#Cc1cccc(S(=O)(=O)N2CCN(c3ccnc4cc(Cl)ccc34)CC2)c1 | 25µM* | -3 | -32% | i | -3% | 4%
COc1ccccc1NC(=O)CSc1oc(-c2ccc(F)cc2)nc1S(=O)(=O)c1ccc(Br)cc1 | / | -13 | / | / | 8% | 2%
COc1cc2c(NC3CCN(C)CC3)nc(N3CCCN(C)CC3)nc2cc1OCCCCCN | / | / | / | / | / | 4%
Cc1ccc(OCc2ccc(-c3nc(C#N)c(NCc4cccnc4)o3)o2)cc1 | / | 8 | / | / | -2% | 35µM*
COc1cc(C2C=C(C34CC5CC(CC(C5)C3)C4)NC(=S)N2)cc(OC)c1OC (configuration not stated) | ? | -7 | 3% | -113%* | 3% | -1%
Cc1ccc(-c2nn(-c3ccccc3)cc2/C=N/n2c(-c3cccs3)n[nH]c2=S)cc1 | ? | -96* | -5%[15.4 µM] | i | 2% | /
COc1cccc(CNC(=O)c2ccc(-c3nc(CSc4ccccc4)c(C)o3)cc2)c1 | / | / | / | / | 2% | -14%
CC(C(=O)NCc1ccccc1F)n1ccc2cc(S(=O)(=O)N3CCCC3)ccc21 (configuration not stated) | / | -5 | / | / | -1% | 1%
O=C(Cc1cccc2ccccc12)NO | / | / | / | / | / | 1%
COc1ccc(C2Nc3ccccc3C(=O)N2c2ccccc2)cc1CSc1ccccn1 (configuration not stated) | -16% | / | 29% | i | 3% | 32µM*
COc1ccc(N2CCN(C(=O)c3cc4c(C)nc5ccccc5c4o3)CC2)cc1 | ? | -76* | ? | i | 0% | -3%
CC(C)n1cc(CN2CCC(Oc3ccc(C(=O)N4CCCCC4)cc3)CC2)cn1 | 5% | -3 | 8% | i | 1% | 22µM*
COc1ccc(-c2cc(C(=O)N(C)Cc3cccc(OC)c3OC)c3ccccc3n2)cc1OC | 10% | -3 | -5%[15.4 µM] | i | 10% | /
O=C1CCC(C(=O)N2CCCC(N3CCN(c4cccc(C(F)(F)F)c4)CC3)C2)=NN1 (configuration not stated) | 5% | -7 | 4.5µM* | i | 0% | -1%
Cc1nn(-c2ccccc2)c(C)c1/C=N/O | 7% | -21 | 10% | -111%* | 2% | -1%
O=C(NCc1ccc(F)cc1)c1cc2c(s1)-c1ccccc1SC2 | / | -7 | / | / | 1% | 4%
O=C1c2ccccc2NC(c2c(Cl)cccc2Cl)N1Cc1ccccc1 (configuration not stated) | -11% | -24 | 13% | i | 0% | 32µM*
